# Assay results: PubChem BioAssay AID504832 (National Center for Advancing Translational Sciences (NCATS), 2011)
# Screen size: about 310,000 compounds; about 18,000 (5.8%) were called active. Inconclusive results (about 22%) are left out. Calls follow the shape of the dose curve; as a rule, active = well fitted inhibition curve with a large enough effect; inconclusive = small, poorly fitted or top-dose-only effect, or another doubt; inactive = no such curve, though single readings can be large or run the other way. The list comes from a sample in which actives are over-represented; it also holds similar structures and randomly drawn compounds.
# Assay: Primary qHTS for delayed death inhibitors of the malarial parasite plastid, 48 hour incubation
# Settings: P. falciparum luciferase growth in erythrocytes; series mostly up to 28.7 µM; activity change, negative = inhibition: at the top concentration
# Description: The goal of this screen is to discover new antimalarial compounds that act by inhibiting the development of the apicoplast in the malarial parasite Plasmodium falciparum. The biochemical processes that make this organelle essential for erythrocytic stage parasites are not well understood. However, antibiotics such as azithromycin and tetracycline, which target the apicoplast translational machinery, have a potent antimalarial effect.
# We have developed a cell-based assay that measures parasite growth based on the expression of an integrated copy of a firefly luciferase reporter. To detect small molecules that cause this "delayed death" phenotype, erythrocytes infected with the luciferase-expressing parasites were incubated with compounds for either one or two generations, corresponding to 48 and 96 hours, respectively. Compounds that inhibit parasite growth in the second generation, but not the first, should be enriched in antimalarials that target the apicoplast. Growth inhibition is detected by a decrease in luciferase activity.
# Assay Provider: David Fidock and Eric Ekland, Columbia University
# Keywords: NIH Roadmap, MLPCN, MLI, MLSMR, qHTS, NCGC, qHTS, malaria, luciferase, viability
# Four microliters of culture medium (RPMI 1640 with 0.5% w/v Albumax (GIBCO), 24 mM sodium bicarbonate and 10 ug/mL gentamycin) were dispensed by a Multi-drop Combi into white solid 1536-well plates (Grenier) and 23 nL compound was added by a pin tool. Four microliters of infected erythrocytes (2% hematocrit, 0.1% parasitemia final concentration) in culture medium were dispensed and the plates incubated for 48 hours at 37 C in 5% CO2. Two microliters of luciferase detection reagent was added and luminescence was detected by a ViewLux (PerkinElmer) reader.
# % is scaled to controls: 0 for no effect and ±100 for the full control effect; potency is read from the fitted curve at half-maximal effect.
Structure (SMILES),"activity change, negative = inhibition",Potency
O=C(CN1CCOC1=O)N1CCCC(Nc2ccc(F)c(F)c2)C1 (configuration not stated),0.222% (inactive),–
O=C(COc1coc(CN2CCN(c3ccccc3)CC2)cc1=O)Nc1ccccc1F,-15.8% (inactive),–
CCOc1ccc(C(=O)CCN2CCOCC2)cc1,-9.9% (inactive),–
CCC1=C(OC(=O)N(CC)CC)N2C(=O)OC(=NCCc3c[nH]c4ccccc34)[C@]2(C)[C@H]2C1=CC[C@H]1C(=O)N(CC)C(=O)[C@H]12,–,9.28 µM (active)
COc1ccc(NC(=O)c2cnc(NS(=O)(=O)c3ccccc3)nc2)cc1,25.7% (inactive),–
Cc1nn(CC(=O)NC2CCCCC2)c(=O)c2cccn12,29.8% (inactive),–
CC(C)CCNC(=O)c1ccc2c(Cl)c3c(nc2c1)CCC3,50.2% (inactive),–
Cc1ccc(C)c(OCc2cc(C(=O)N3CCN(c4cnccn4)CC3)no2)c1,-12.7% (inactive),–
COc1ccc(-c2noc(CCCC(=O)NC3CCCC3)n2)cc1OC,-19% (inactive),–
Cc1c(C)n2c(SCC(=O)NC3CCCC3)nnc2[nH]c1=O,-5.51% (inactive),–
CCOC(=O)C1CCN(Cc2nnc(-c3cccc(Br)c3)o2)CC1,35.6% (inactive),–
COc1ccc(OC)c(C(=O)NC(CC(N)=O)c2ccc(N3CCC(N4CCCCC4)CC3)c([N+](=O)[O-])c2)c1 (configuration not stated),9.68% (inactive),–
Cc1cccc(/C=N/NC(=O)CNc2cccc3ccccc23)n1,26.1% (inactive),–
COCCNC(=O)C(c1ccc(C)o1)N(Cc1cccs1)C(=O)c1snc(C(N)=O)c1N (configuration not stated),-9.83% (inactive),–
COc1ccc(Cl)cc1NC(=O)CNc1ccccc1F,-15.1% (inactive),–
COC(=O)Cc1ccc(Oc2ncc(C(F)(F)F)cc2Cl)cc1,33.3% (inactive),–
O=C(c1ccccc1F)N1CCN(S(=O)(=O)c2ccc(Br)cc2)CC1,6.16% (inactive),–
CC(=O)c1c(C)[nH]c(C(=O)OCC(=O)Nc2c(C)cccc2C)c1C,-25.1% (inactive),–
O=C1c2oc3ccc(Br)cc3c(=O)c2C(c2cccc(F)c2)N1CCO (configuration not stated),-24.2% (inactive),–
O=C(C1CCC(=O)N(C2CC2)C1)N1CCN(c2ccc(Cl)cc2)CC1 (configuration not stated),-14.5% (inactive),–
Cc1ccc(C(=O)N(CC(=O)NC2CCCC2)c2ccc(F)cc2)s1,-0.117% (inactive),–
CCn1c2ccccc2c2cc(NC(=O)C/C(C)=N/NC(=O)c3ccccc3N)ccc21,–,11.7 µM (active)
CCN1C(=O)[C@H]2[C@@H](c3ccc(-c4ccc(F)cc4)cc3)N[C@@](Cc3ccccc3)(C(=O)OC)[C@H]2C1=O,–,4.65 µM (active)
CCc1nc(N2CCN(c3nc(C)cc(C)n3)CC2)c2oc3ccccc3c2n1,16.9% (inactive),–
O=C(COC(=O)CNS(=O)(=O)c1ccc(F)c(F)c1F)NC1CCCC1,28.8% (inactive),–
Cn1c(SCC(=O)OC2CCCCC2)nnc1-c1ccc(S(=O)(=O)N2CCCC2)cc1,–,2.62 µM (active)

Structure (SMILES),"activity change, negative = inhibition",Potency
CS(=O)(=O)N1CCc2cc(C(=O)Nc3ccccc3Br)ccc21,88.1% (inactive),–
CN(CC(=O)NNC(=O)CNC(=O)c1ccccc1Cl)S(=O)(=O)c1ccc(Cl)cc1,10.7% (inactive),–
Cc1cccc(NC(=O)Nc2cccc(Oc3c(F)c(F)c(F)c(F)c3F)c2)c1,–,4.15 µM (active)
COc1ccc(CNC(=O)C(=O)NCC2OCCN2C(=O)c2ccc(OC)cc2)cc1 (configuration not stated),-15.6% (inactive),–
COCC1CCN(C(=O)CCc2nnc(C3(c4ccc(Cl)cc4)CCC3)o2)C1 (configuration not stated),-14.5% (inactive),–
CC(=O)Nc1ccc(S(=O)(=O)N2CCC(C(=O)NC3CC3)CC2)cc1,5.93% (inactive),–
CCOc1ccc2nc(N(CCN(C)C)C(=O)c3ccc4ccccc4c3)sc2c1,18.6% (inactive),–
O=C(c1ccc(Cl)c(S(=O)(=O)N2CCCCC2)c1)N1CCCCCC1,11.7% (inactive),–
O=C(NCCN1CCOCC1)/C(=C/c1ccc(F)cc1)NC(=O)c1ccccc1,15.1% (inactive),–
CCOc1cccc2cc(C(=O)OCC(=O)Nc3c(C)cccc3CC)c(=O)oc12,8.47% (inactive),–
CC(=O)c1ccc2c(c1)c1ccccc1n2CC(C)C,-5.48% (inactive),–
COc1ccc(CCN2C(=O)C(C)=C(C)C2=O)cc1OC,11% (inactive),–
Cc1cccnc1NC(=O)c1cccc(S(=O)(=O)N2CCN(c3ccc(F)cc3)CC2)c1,-1.14% (inactive),–
COc1cccc(C(=O)NNC(=O)c2cccc(F)c2)c1,106% (inactive),–
COc1ccc(OCCNC(=O)c2cc(C3CC3)nc3c2cnn3C(C)C)cc1,–,13.1 µM (active)
CCC(C)(C)n1nnnc1C(c1ccccc1OC)N1CCSCC1 (configuration not stated),–,11.7 µM (active)
COc1ccc2[nH]c(C)c(CCN(Cc3cccs3)C(=S)Nc3ccccc3OC)c2c1,–,11.7 µM (active)
Cc1ccc(N2C(=O)CC(Nc3cccc4ccccc34)C2=O)cc1 (configuration not stated),18.2% (inactive),–
CSc1ccc(-c2c(C#N)c(N)nc3c2c(C)nn3-c2ccccc2)cc1,–,1.47 µM (active)
COc1ccc(CCNS(=O)(=O)c2cc3c(cc2C)NC(=O)CO3)cc1OC,0.0646% (inactive),–
CS(=O)(=O)c1ccc(Cl)c(NC(=O)COC(=O)c2ncc(Cl)c(Cl)c2Cl)c1,-4.26% (inactive),–
c1ccc(C2CNCc3c2ccc2ccccc32)cc1 (configuration not stated),–,10.4 µM (active)
CCc1ccc(C(=O)COC(=O)c2ccco2)cc1,16% (inactive),–
O=C(Cn1c(-c2ccccn2)nc2ccccc21)NCCN1CCOCC1,13.8% (inactive),–
CCOC(=O)c1cc2c(=O)n3ccccc3nc2n(CC(C)C)c1=NC(=O)c1c(-c2c(F)cccc2Cl)noc1C,–,2.33 µM (active)
O=C(N/C(=C\c1ccc([N+](=O)[O-])cc1)C(=O)N1CCCCC1)c1ccco1,2.5% (inactive),–

Structure (SMILES),"activity change, negative = inhibition",Potency
COc1cc2cc(C(=O)N/N=C/c3cccc(OC)c3OC)[nH]c2cc1OC,-25.8% (inactive),–
CC1CCCC(NC(=O)c2cc(-c3ccncc3)nc3ccccc23)C1C (configuration not stated),-9.17% (inactive),–
Cc1ccccc1C(=O)NC(=S)Nc1ccc(N2CCN(C(=O)c3ccccc3)CC2)cc1,-9.42% (inactive),–
Cc1ccc(-c2cc(C(F)(F)F)n3ncc(C(=O)N4CCCCC4c4cccnc4)c3n2)cc1 (configuration not stated),–,1.65 µM (active)
Cc1ccc(C(c2nnnn2C(C)(C)C)N2CCc3ccccc3C2)cc1 (configuration not stated),3.97% (inactive),–
O=c1c2ccccc2cnn1Cc1n[nH]c(=S)n1-c1ccccc1F,8.03% (inactive),–
O=C(CNC(=O)c1ccccc1Br)NNC(=O)c1cccs1,0% (inactive),–
COc1ccccc1-n1ccnc(SCC(=O)NC2CCCCC2)c1=O,-14.1% (inactive),–
CC(CCc1ccc(O)cc1)NCc1ccc(Cl)cc1Cl (configuration not stated),2.85% (inactive),–
O=C(NCCN1CCOCC1)c1ccc2c(c1)ncn2C1CCCC1,33.8% (inactive),–
CCc1noc(C)c1C(=O)NNC(=O)c1ccc(F)cc1,-2.99% (inactive),–
CCN(CC)S(=O)(=O)c1ccc(N2CCOCC2)c(NC(=O)C2COc3ccccc3O2)c1 (configuration not stated),12.5% (inactive),–
CN(Cc1ccccc1)C(=O)c1ccc(NC2=NC3CS(=O)(=O)CC3S2)cc1 (configuration not stated),49.1% (inactive),–
Cc1ccc(S(=O)(=O)N2CCN(C)CC2)cc1C(=O)NC1CCCCC1,13.8% (inactive),–
Cc1ccc(S(=O)(=O)N2CCN(c3ccccc3)CC2)cc1C,13.1% (inactive),–
Cc1cccc(NC(=O)c2cc(S(=O)(=O)N3CCC4(CC3)OCCO4)ccc2F)c1,3.22% (inactive),–
O=C(Nc1ccccc1)C1CCN(C(=O)c2ccc(Br)cc2)CC1,-23.3% (inactive),–
COCCNC(=O)C(c1ccc(C)cc1)N(C(=O)CCC(=O)Nc1ccccn1)c1cccc(C)c1 (configuration not stated),-7.09% (inactive),–
COc1cccc(N(Cc2nnc3n2CCCCC3)C(=O)Nc2ccccc2F)c1,6.97% (inactive),–
Cc1cc(=O)oc2c1ccc1ccccc12,-0.434% (inactive),–
Cc1ccc(C)c(S(=O)(=O)N2CCN(C(=O)Nc3ccccc3)CC2)c1,-25.1% (inactive),–
COC(=O)C1=C(Nc2ccc(OC)cc2)C=C(C)C(C(=O)OC)C1c1ccc(C)cc1 (configuration not stated),–,10.4 µM (active)
CCN(CC)S(=O)(=O)c1ccc(Cl)c(C(=O)NCCN2CCOCC2)c1,-1.82% (inactive),–
COc1ccc(CCn2nnnc2C(c2ccccc2)N2CCN(C)CC2)cc1OC (configuration not stated),-0.211% (inactive),–
COc1ccc(-c2cn(-c3ccc(C)cc3)c(=O)n2CC(=O)Nc2ccc(OC)c(OC)c2)cc1,–,14.7 µM (active)
COc1cc(C(=O)N2CCN(C/C=C/c3ccccc3)CC2)cc(OC)c1C,–,10.4 µM (active)

Structure (SMILES),"activity change, negative = inhibition",Potency
COC(=O)c1cc(NC(=O)c2nn(C)c(=O)c3ccccc23)cc(C(=O)OC)c1,23% (inactive),–
O=C(Nc1ccc(F)cc1)C1CCCN(S(=O)(=O)c2ccc(-n3cnnn3)cc2)C1 (configuration not stated),1.34% (inactive),–
O=C(CC(c1ccccc1)c1cc(Cl)ccc1O)NCCN1CCOCC1 (configuration not stated),47.7% (inactive),–
COc1ccc(CNC(=O)C(NS(=O)(=O)c2cccc3nsnc23)C(C)C)cc1 (configuration not stated),11.9% (inactive),–
COc1ccc(C)cc1NC(=S)N1CCOCC1,0.499% (inactive),–
CN1CCN(C(c2cc3cc4c(cc3[nH]c2=O)OCCO4)c2nnnn2C2CCCC2)CC1 (configuration not stated),6.19% (inactive),–
CCOc1ccc(NC(=O)C(C)N2C(=O)c3ccccc3C2=O)cc1 (configuration not stated),7.81% (inactive),–
Cc1[nH]c2ccc(C(=O)N3CCN(C)CC3)cc2c1C,37.8% (inactive),–
CC1(C)O[C@@H]2[C@H](O1)[C@@H](COS(=O)(=O)O)O[C@H]2n1ccc(=O)[nH]c1=O,26.7% (inactive),–
O=C(CSc1ncccn1)N1CCCC1,15.9% (inactive),–
CC(=O)Nc1ccc(NC(=O)CCCNC(=O)c2ccc(Cl)cc2)cc1,5.13% (inactive),–
Cc1nc2cc(-c3ccc(F)cc3)nn2c(N2CCOCC2)c1C,73.4% (inactive),–
O=C(CSc1nc2nccnc2c(=O)n1Cc1cccs1)Nc1ccccc1F,–,10.4 µM (active)
O=C(NCC1CCCO1)c1ccc(S(=O)(=O)Nc2ccc(F)cc2)cc1 (configuration not stated),6.48% (inactive),–
Cn1nccc1/C=N\NC(=O)c1ccc(Cl)cc1,15% (inactive),–
O=C(NNc1c2ccccc2nc2ccccc12)c1cc2ccccc2cc1O,–,11.7 µM (active)
CC1C(=O)Nc2ccc(S(=O)(=O)N3CCN(c4ccccc4F)CC3)cc2NC1=O (configuration not stated),10.6% (inactive),–
CC1(C)CC(=O)C2=C(C1)Nc1cc(C(=O)c3ccccc3)ccc1NC2c1ccccn1 (configuration not stated),-3.64% (inactive),–
O=C(Nn1cnnc1)c1cc(Cl)ccc1Cl,2.15% (inactive),–
COc1ccc(C(=O)N2CCCN(C)CC2)c(OC)c1,-12.5% (inactive),–
CC(Sc1nn(-c2ccc(Cl)cc2)c(=S)s1)C(=O)NCC1CCCO1 (configuration not stated),18.6% (inactive),–
Cc1ccc2nc(N(CCN(C)C)C(=O)C3=COCCO3)sc2c1,19.2% (inactive),–
CC(C)(C)OC(=O)N1CCC(NC(=O)c2[nH]cnc2C(=O)N[C@@H](Cc2ccccc2)C(=O)OCc2ccccc2)CC1,–,0.928 µM (active)
CCc1nc(Nc2ccc3nccnc3c2)c2oc3ccccc3c2n1,–,1.04 µM (active)
